Source: PubChem BioAssay
CF_NFkB_inh – inhibitors of PAF-induced NF-kB signaling, primary screen, cell-based, GFP fluorescence, uHTS; KKLEB NF-kB-GFP reporter, GFP fluorescence overnight; inhibition, % at 5 µM; 0.86% of 360,000 active; AID 588850, 2011;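 active = at least 50% inhibition at 5 µM, scaled per plate between neutral and stimulator controls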;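 note: PAF is a Pseudomonas aeruginosa culture filtrate used as stimulus; plate controls were PAF-stimulated DMSO wells for no effect and unstimulated DMSO wells for full effect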
Shn3_inh_set2 – reduction of Shn3 3'UTR firefly luciferase signal, primary screen, Schnurri-3 inhibitor project, cell-based, Clone20 osteoblasts, set 2. 0.52% of 360,000 active. Clone20 osteoblast Shn3 3'UTR firefly luciferase, 24 h. inhibition, % at 12.5 µM;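 active = mean inhibition of at least 75% with every replicate also reaching 75%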;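 note: 0% = median of neutral control wells and 100% = pilot-screen positive control compound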
PAX8_reporter – inhibitors of PAX8-driven TPO luciferase reporter, primary screen, RMG-I cells, single concentration. SteadyGlo, 24 h. inhibition, % at 12.6 µM. 1.2% of 360,000 active. AID 652154, 2013;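 active = mean replicate inhibition at least 60% with every replicate also reaching 60%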;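 note: luciferase light reporting Pax8 driven TPO promoter activity; plate controls were median of neutral control wells for no effect and mitoxantrone controls for full effect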
LGR2_inh – inhibitors of bursicon-induced LGR2 CRE-luciferase signal, primary screen, cell-based, HEK293, CRE-luciferase reporter, bursicon stimulation. AID 720647, 2013. bursicon-stimulated, 4 h. inhibition, % at 9.99 µM. Drosophila bursicon receptor LGR2 (rickets). 0.35% of 380,000 active;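 active = drop in luminescence signal, shown as inhibition above about 50% in the replicate tests, limit read from the data, passing the limit was not always enough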;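 note: agonist challenge used bursicon conditioned medium at about half maximal strength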
EWS-Fli_inh – EWS/Fli-driven NR0B1 reporter inhibitors, primary screen, A673 cells, NR0B1 luciferase, luminescence, MLPCN library | viability-normalised | inhibition, % at 12.6 µM | 0.67% of 350,000 active | AID 651661, 2012;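 active = mean inhibition of at least 50% after viability correction, with every replicate also passing that limit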;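 note: firefly luciferase signal divided by Alamar Blue viability fluorescence both relative to DMSO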
KKLEB_cytotox – cytotoxicity in KKLEB CF airway cells, primary screen, cytotoxicity control for CF NF-kB inhibitor project, cell-based, uHTS, fluorescence assay plates; 0.36% of 360,000 active; activity change (cytotoxicity), % at 5 µM; KKLEB CF airway cells viability, ATPlite luminescence, overnight; hits give low values; cells stimulated with P. aeruginosa culture filtrate; AID 602141, 2011;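 active = corrected activity change at or below -50% at 5 µM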
DNA_binding – DNA binders by acridine orange displacement, dose response, counter-screen for EWS/Fli inhibitor project, biochemical, fluorescence polarization, cherry-pick | AID 720586, 2013 | salmon sperm DNA acridine orange fluorescence polarization | AC35, µM (highest dose often 68 µM), without a hit: top-dose activity change, negative = DNA binding | 2% of 640 active | shares compounds with EWS-Fli_inh;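 active = fitted curve reaches a 35% signal fall AC35 below twice the sample's top valid tested dose, actives reach about 48 µM in these data; inactive = the rest, including activity in the rising direction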;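 note: lower polarization ratio signals compound binding to DNA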
* marks the source's active call; other numbers are inactive results; nt = no result shown. This is a sample that favours compounds with a hit; in the whole collection about 2% have one here.

SMILES CF_NFkB_inh Shn3_inh_set2 PAX8_reporter LGR2_inh EWS-Fli_inh KKLEB_cytotox DNA_binding
COC(=O)C[C@@H]1CC[C@@H]2[C@@H](COc3ccc(NC(=O)Nc4cccc(F)c4)cc3C(=O)N2C)O1 nt nt 1 -10 69* nt -10%
Cc1c(Cl)cccc1NC(=O)CCC(=O)N/N=C/c1ccc[nH]1 10 -3 -8 10 58* 12 -13%
COCc1cc(C)nc2sc(C(=O)NCCO)c(-n3cccc3)c12 5 13 -10 -18 61* 3 -14%
C[C@@H]1CN([C@@H](C)CO)C(=O)c2cc(C#CCN(C)C)cnc2O[C@@H]1CN(C)C(=O)c1cccc(F)c1 nt nt nt -11 -12 nt nt
C[C@@H]1CCCCO[C@@H](CN(C)Cc2ccc(C(F)(F)F)cc2)[C@@H](C)CN([C@@H](C)CO)C(=O)c2cc(NC(=O)Nc3ccc(C(F)(F)F)cc3)ccc2O1 nt nt 8 8 -11 nt nt
N#Cc1c(-c2ccc3c(c2)OCO3)cc[nH]c1=O 26 2 nt nt nt 2 nt
Cc1ccc(-c2nn3c(C)nnc3c3ccccc23)cc1S(=O)(=O)NCCO -60 11 -46 -1 2 6 nt
COC(=O)C[C@@H]1CC[C@@H]2[C@@H](COc3ccc(NC(=O)Cc4cccs4)cc3C(=O)N2C)O1 nt nt 6 -12 65* nt -20%
N=c1sc2ccccc2n1-c1ccccc1 2 7 nt nt 5 0 nt
O=C(CCCCl)Nc1nc(-c2ccc3c(c2)OCCO3)cs1 -17 -55 -255 -71 57* -8 -5%
CCN(CC)C1=CC(=[N+]2CCCC2)CC(C)(C)C1 9 77 7 3 nt -2 nt
CCCNC(=O)C[C@@H]1CC[C@@H]2[C@H](COc3ccc(NC(=O)c4cccs4)cc3C(=O)N2C)O1 nt nt -14 21 -6 nt nt
O=C(O)c1ccc(N/N=C/c2c[nH]c3ccccc23)cc1 16 31 45 59* 69* -1 -4%
Cc1cnc(C=NNC(N)=S)c2cccc(N)c12 4 85 -10 0 10 -5 nt
CCCN1[C@@H]2c3ccc(-c4cccnc4)c(=O)n3C[C@@H]2[C@@H](CO)[C@@H]1C(=O)NCCN1CCCC1 nt nt -20 0 -21 nt nt
Nc1nc(N)c2cc(Sc3ccc4ccccc4c3)ccc2n1 35 85 68* 19 69* -16 -4%
CCOC(=O)[C@]12CCCC=C1N(Cc1ccccc1)C(=O)[C@H](CC(=O)NCc1ccc(OC)c(OC)c1)C2 nt nt -3 0 -5 nt nt
COc1ccc(-c2sc3ccccc3c2-c2ccc(OCCN3CCCCC3)cc2)cc1 30 -12 -20 -4 59* -14 -4%
Cc1cc(C)cc(C(=O)NC(=S)Nc2ccc(Cc3ccncc3)cc2)c1 36 7 8 5 66* -16 -4%
COc1ccc(OC)c(-c2cc(C(F)(F)F)c3c(n2)sc2c(O)cc(=O)[nH]c23)c1 -7 -18 -3 5 89* -14 -9%
